From PubChem BioAssay AID488969 (Vanderbilt High Throughput Screening Facility, 2010)
Values joined by “and” are separate entries in the source; they are usually repeats but may differ in a detail not shown here. Equal values may be shown once. The full ranking holds about 110,000 compounds; the median of “z-score” is about -0.1, and the highest 2% start at about 2. The full list was thinned out, with the highest values kept by preference. Active and inactive are the calls of the source.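 The calls were made as follows: active = z-score in the third read window above 3 or below -3; inactive = the rest.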

biological target: Metabotropic glutamate receptor 8 (Rattus norvegicus) (UniProt P70579); experiment: mGluR8 Gi/Go-coupled signaling modulation – cell-based, rat, thallium flux, HTS, primary screen (AID 488969); conditions: HEK293 rat mGluR8, GIRK (G protein-gated inwardly rectifying potassium channel) thallium flux, FluoZin2; at 10 µM; stronger effect = higher value; submaximal glutamate (EC20) added with thallium
Sequence (P70579 whole entry, looked up): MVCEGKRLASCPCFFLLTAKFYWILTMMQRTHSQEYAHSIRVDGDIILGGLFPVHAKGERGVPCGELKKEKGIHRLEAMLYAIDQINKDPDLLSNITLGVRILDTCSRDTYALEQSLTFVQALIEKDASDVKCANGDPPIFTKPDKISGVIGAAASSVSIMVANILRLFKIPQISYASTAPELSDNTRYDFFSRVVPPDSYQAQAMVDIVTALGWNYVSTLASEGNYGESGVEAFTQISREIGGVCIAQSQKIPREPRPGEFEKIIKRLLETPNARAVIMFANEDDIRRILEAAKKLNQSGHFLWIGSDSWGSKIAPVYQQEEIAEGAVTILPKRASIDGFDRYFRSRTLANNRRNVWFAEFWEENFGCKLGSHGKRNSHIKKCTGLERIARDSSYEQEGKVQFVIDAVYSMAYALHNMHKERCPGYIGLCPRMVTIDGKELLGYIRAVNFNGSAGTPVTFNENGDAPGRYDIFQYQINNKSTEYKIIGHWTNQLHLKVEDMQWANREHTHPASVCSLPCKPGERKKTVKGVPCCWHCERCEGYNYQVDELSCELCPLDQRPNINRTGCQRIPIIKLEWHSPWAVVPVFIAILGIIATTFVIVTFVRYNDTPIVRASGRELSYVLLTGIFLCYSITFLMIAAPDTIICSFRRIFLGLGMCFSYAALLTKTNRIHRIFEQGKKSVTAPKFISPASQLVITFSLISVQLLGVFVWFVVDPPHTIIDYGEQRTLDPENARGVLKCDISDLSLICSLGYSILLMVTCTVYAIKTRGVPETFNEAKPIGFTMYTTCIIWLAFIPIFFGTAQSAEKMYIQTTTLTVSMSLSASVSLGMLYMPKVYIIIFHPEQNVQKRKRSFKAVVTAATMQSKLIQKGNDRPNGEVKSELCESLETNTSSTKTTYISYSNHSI

SMILES | z-score
COc1cc(-n2c(=O)c3ccccc3n(Cc3ccccc3)c2=O)cc(OC)c1OC | -0.047
CCCC12CN3CCN(CC(C3)/C1=N\NC(=O)c1ccccc1N)C2 | -0.119
O=C(Nc1ccccc1)C(c1ccccc1)C1CCCC1 (configuration not stated) | -0.474
O=C1CC(c2cccs2)Sc2nc3ccccc3n21 (configuration not stated) | 1.16
Cc1ccc(-c2nnn(CC(=O)NC3CCN(Cc4ccccc4)CC3)n2)cc1 | 0.381
CCOC(=O)Cc1csc(NC(=O)c2ccncc2)n1 | -0.235
CCCSc1cc(NCCOC(C)=O)c([N+](=O)[O-])c2nonc12 | 2.48
CCc1ccccc1N(CC(=O)O)S(C)(=O)=O | 0.424
CC1CN(CC(=O)c2c(N)n(Cc3ccccc3)c(=O)n(C)c2=O)CC(C)O1 (configuration not stated) | 0.178
CCOCCOc1nc2c(c(=O)n(C)c(=O)n2C)n1CCc1ccccc1 | -0.18
Cc1ccc(Nc2nnc(SC/C(O)=C(\C#N)c3nc4ccccc4[nH]3)s2)c(C)c1 | -0.166
O=C(CSc1nnc(Nc2ccccc2)s1)NN1C(=O)NC2(CCCCC2)C1=O | 2.14
CC1CC1C(=O)OCC(=O)NC(=O)NCc1ccco1 (configuration not stated) | -0.131
Fc1cccc(/C=N/NC(=S)Nc2ccccc2Cl)c1 | 11.2 (active)
CCOC(=O)C1=C(CC)Nc2ccccc2N=C1NC(=O)c1cc(S(=O)(=O)N(C)C)ccc1Cl | 0.243
COC(=O)C1CCN(C(=O)CSc2ccccc2)CC1 | -0.196
O=C(CCc1ccccc1)NNC(=S)NC(=O)c1ccc(Cl)cc1 | 3.03 (active)
CCOC(=O)C1CCN(C(=O)COc2ccc(Cl)cc2Cl)CC1 | -0.471
O=C(NC(=S)Nc1ccccc1N1CCCC1)c1ccc([N+](=O)[O-])cc1 | 14.4 (active)
O=C(N/N=C/c1ccc(-c2ccccc2[N+](=O)[O-])o1)c1cncc(Br)c1 | -1.68
COc1cccc(CC(NC(C)=O)C(=O)NC2CCN(c3c4c(nc5ncnn35)CCC4)CC2)c1 (configuration not stated) | 0.172
O=C(c1ccc(-c2ccccc2)cc1)N1CCN(c2ncccn2)CC1 | 3.97 (active)
COC(=O)c1ccc(OC(=O)c2ccco2)cc1 | 0.696
Cc1cccc(OCC(=O)NC(=S)Nc2ccccc2N2CCOCC2)c1 | 3.14 (active)

SMILES | z-score
OC(COCC(F)(F)C(F)(F)C(F)(F)C(F)F)Cn1c2ccccc2c2ccccc21 (configuration not stated) | 0.164
COc1ccc(NC(=O)c2cc3ccccn3n2)cc1 | -0.0979
Cc1c(N2C(=O)CS/C2=N\N=C\c2ccccc2O)c(=O)n(-c2ccccc2)n1C | 3.28 (active)
Cc1ccc(C(=O)C(C(=O)/C=C/c2ccccc2)=C2SCCCS2)cc1 | 0.0319
CC1(C)CC(=O)c2cc(C(=O)NCc3ccco3)c(=O)n(-c3ccc(Cl)cc3)c2C1 | -0.635
Cc1nn(C)c(C)c1/C=C1/SC(=S)NC1=O | 0.492
OCCCc1nc2n(n1)C(c1ccccc1)C=C(c1ccccc1)N2 (configuration not stated) | -0.449
COc1cc(C(=S)N2CCCC2)cc(Cl)c1O | 2.62
CCCN1CCC(NC(=O)Nc2ccc(F)cc2F)CC1 | 2.81
O=C(COC(=O)C1CC2C=CC1C2)Nc1ccccc1 (configuration not stated) | 0.0334
Cc1sc2nc(CN3CCCC3)nc(N3CCC(C(N)=O)CC3)c2c1C | -0.212
CCN(CC)S(=O)(=O)c1ccc(NCc2ccccc2)nc1 | -0.962
CCOC(=O)NC1(NCC(C)C)Oc2ccccc2O1 | -0.313
CCOc1cccc(C(=O)Nc2cccc(-c3nnc(-c4ccc(C)cc4)o3)c2)c1 | 0.689
COc1ccc(S(=O)(=O)N2CCCCC2)cc1NC(=O)c1ccc2ccccc2n1 | -0.376
CCc1ccccc1N(CC)C(=O)CCc1nc(-c2ccc(C)cc2)no1 | -0.0345
CCOC(=O)c1oc2ccc(OC)cc2c1NC(=O)CN1CCN(C)CC1 | 0.148
CCC/C(=N/NC(=O)c1cccc(Cl)c1)c1ccccc1 | 5.45 (active)
O=C(NCC(c1cccs1)N1CCOCC1)c1ccccc1NS(=O)(=O)c1ccc(Cl)cc1 (configuration not stated) | -0.359
Cn1c(=O)oc2cc(S(=O)(=O)N3CCC(C(=O)NCc4cccs4)CC3)ccc21 | 0.158
COc1ccc(CN(C(=O)c2ccco2)c2ccc(Br)cc2)cc1OC | -0.544
COP(=O)(OC)c1nc(-c2cccc3ccccc23)oc1NCc1ccccc1 | -0.666
O=[N+]([O-])c1ccc(N2CCN(S(=O)(=O)c3ccccc3[N+](=O)[O-])CC2)cc1N1CCc2ccccc2C1 | -0.00158
O=C(Cc1cc(=O)[nH][nH]1)N/N=C/C(Cl)=C/c1ccccc1 | -0.191 and -0.199

SMILES | z-score
COc1ccc(-c2nnc(NC(=O)c3ccc(S(=O)(=O)N4CCCc5ccccc54)cc3)o2)cc1 | 2.07
Cc1cc(NC(=O)c2cnc3ccccn3c2=O)no1 | -0.108
CC(C)OC(=O)c1c(N)sc2c1CCCC2 | 2.03
O=C(COc1ccccc1O)Nc1ccc(Cl)cc1 | -0.0165
CCc1ccc(/C=C/C(=O)C2C(=O)c3ccccc3C2=O)cc1 | 3.92 (active)
COc1ccc2ncc(S(=O)(=O)c3ccccc3)c(N3CCC4(CC3)OCCO4)c2c1 | -0.776
COC(=O)c1c(NC(=O)COC(=O)c2ccc(C)s2)sc2c1CCCCC2 | 0.122
COc1ccc(/C=C2\NC(=S)N(CC3CCCO3)C2=O)c(OC)c1 (configuration not stated) | 0.39
COc1ccc(C(=O)NNC(=S)NC(=O)c2cc(-c3ccccc3)nc3ccccc23)cc1 | 2.35
Cc1ccc(-c2cc(C(=O)N3CCN(C(=O)c4ccco4)CC3)no2)cc1 | -0.304
Cc1cccc2sc(NC(=O)C3CCCO3)nc12 (configuration not stated) | -0.212
Cc1noc(/C=C/N(C)C)c1S(=O)(=O)N1CCCC(C(=O)NCc2ccc(F)cc2)C1 (configuration not stated) | 2.21
Cc1ccc(N(CC(=O)NCc2ccco2)S(=O)(=O)c2ccccc2)cc1 | 0.374
CCCOc1ccc(C2(C(=O)O)CCCC2)cc1 | 0.219
CN(C)S(=O)(=O)c1cccc(NC(=S)Nc2ccc(Cl)cc2Cl)c1 | 7.58 (active)
COc1ccccc1NC(=O)COC(=O)c1ccc2c(c1)nc(C)n2-c1ccccc1 | -0.283
COc1cccc(NC(=O)C(Sc2nc3ccccc3c(=O)n2CC(C)C)c2ccccc2)c1 (configuration not stated) | 2.63
CCOC(=O)C1=C(C)NC(C)=C(C(=O)OCC)C1c1ccc(Br)o1 | -0.356
Cc1[nH]c(=O)[nH]c(=O)c1/C=C/C(=O)OCC(C)C | 0.104
CCCOC(=O)NC(CC)COC(=O)Nc1cccc(C)c1C (configuration not stated) | 3.15 (active)
CC(C)(C)N=C1NN=C(c2cc3ccccc3o2)CS1 | -0.336
Fc1cc(Br)ccc1NC(=S)Nc1ccccc1 | 0.843
O=C(c1ccc(O)cc1)c1ccc(Cl)cc1 | -0.563
Cc1ccc2nc(NC(=O)c3ccc4ncsc4c3)sc2c1 | 0.195

SMILES | z-score
COc1ccccc1NC(=S)N(CCc1c(C)[nH]c2ccccc12)Cc1cccs1 | 0.381
Cc1cc(C)n(-c2cc(N3CCN(S(=O)(=O)c4ccc5ccccc5c4)CC3)ccc2[N+](=O)[O-])n1 | -0.296
CCC(C)c1ccccc1NC(=O)COC(=O)c1ccc2[nH]c3c(c2c1)CCCC3 (configuration not stated) | -0.0793
CCOC(=O)Cc1csc(NC(=O)CSc2nnc(C(C)C)n2CC)n1 | 0.0208
CCOc1ccccc1NC(=O)CN(C)S(=O)(=O)c1cccc2nsnc12 | -0.173
CC(C)(C)C(=O)Nc1cc(NC(=O)C(C)(C)C)cc(C(=O)Nc2cc(C(=O)O)cc(C(=O)O)c2)c1 | 0.00761
COc1ccccc1CC(=O)N1CCN(c2cccc(C(F)(F)F)c2)CC1 | 0.359
COc1ccc(CCNC(=O)C2CCCN(S(=O)(=O)c3cnc[nH]3)C2)cc1OC (configuration not stated) | -0.0112
CCN(CC)S(=O)(=O)c1ccc(-c2nnc(SCC(=O)Nc3ccc(OC)c(OC)c3)o2)cc1 | 0.581
CNC(=S)N1CCN(c2ccc(OC)cc2)CC1 | 8.68 (active)
Cc1cccc(Sc2ccc([N+](=O)[O-])cc2[N+](=O)[O-])n1 | -0.278
C/C(=N\NC(=O)c1cccc(C)c1)c1cccc(NC(=O)c2ccco2)c1 | -0.159
COc1ccc(CN2C(=O)c3ccccc3C(/C=N\OCc3ccc(F)cc3)C2=O)cc1 (configuration not stated) | 0.722
O=C(CN1CCCCC1)Nc1cccc(Cl)c1Cl | -0.108
CC(=O)Nc1ccc(OCC(O)CN2C(C)CCCC2C)cc1 (configuration not stated) | -0.417
CC1(C)CC(=O)c2sc(NC(=O)CN3CCOCC3)nc2C1 | 0.431
CCOCC(=O)Nc1nc2c(s1)C(=O)CC(C)(C)C2 | -0.264
c1cn(CC2(Cn3ccnc3)COC2)cn1 | 3.15 (active)
COc1ccc(Cl)cc1NC(=S)NCCc1c[nH]c2ccccc12 | 0.142
Cc1ccc(C)n1-c1sc2c(c1C#N)CCCC2 | -0.0485
O=C(Nc1ccc(Cl)cc1)NC1CCCCC1Cc1ccco1 (configuration not stated) | 7.39 (active)
Cc1ccc(S(=O)(=O)c2nc(S(C)(=O)=O)sc2N(C)C)cc1 | 0.113
COC(=O)C1=C(C)NC(C)=C(C(=O)OC)C1c1ccc(OC(=O)c2ccco2)cc1 | -0.519
CC(C)c1nc(N2CCOCC2)c(C#N)c2c1CCC2 | 0.532

SMILES | z-score
CCCC(=O)Nc1cc(-c2nnc(OC)c3ccccc23)ccc1N1CCCCC1 | -0.148
Cc1c(NC(=O)c2cc(-n3cnnc3)ccc2Cl)cccc1-c1nc2ccccc2o1 | -0.115
CCNC(=S)NNC(=O)c1csc(C(C)C)c1 | -0.354
CCOc1ccc(-n2nnnc2-c2nc3ccccc3s2)cc1 | -0.319
COc1ccc(-c2cc(C(F)(F)F)nc(SCC(N)=O)n2)cc1 | 0.362
CCC(C)n1ncn(-c2ccc(N3CCN(c4ccc(OC)cc4)CC3)cc2)c1=O (configuration not stated) | -0.724
CCOP(=O)(OCC)C(Nc1ccccn1)c1ccc(F)cc1 (configuration not stated) | -0.18
Cc1cc(C)cc(NC(=S)N=Nc2c(O)n(C)c3ccc(S(=O)(=O)N4CCOCC4)cc23)c1 | 0.616
CN(C(=O)c1ccccn1)c1nnc(-c2cnccn2)s1 | -0.729
CC1CCCC(C)N1C(=O)CSc1nnc(NC(=O)Cc2cccs2)s1 (configuration not stated) | -1.05
O=C(NC(C(=O)O)c1ccccc1)c1ccc(S(=O)(=O)N2CCOCC2)cc1 (configuration not stated) | -0.0595
Nc1nc(SCC(=O)N2CCCC2)[nH]c(=O)c1NC(=O)c1ccco1 | 0.975
Cc1cccc(OCC(=O)NC(=S)N2CCCc3ccccc32)c1 | 7.99 (active)
COc1ccc(OC)c(CNC(=O)CCN2C(=O)COc3ccccc32)c1 | 0.307
C=CCn1c(SCc2c(C)noc2C)nc2sc3c(c2c1=O)CCC(C)C3 (configuration not stated) | 2.65
O=C1c2cccc3cccc(c23)C(=O)N1OS(=O)(=O)c1ccc(Cl)cc1 | 0.123
COc1ccccc1NC(=O)CSc1nnc(-c2ccccn2)n1Cc1ccco1 | -1.55
COc1ccccc1N1CCN(C(CNC(=O)c2ccco2)c2cccnc2)CC1 (configuration not stated) | 1.2
CC(=O)N1c2c(ccc3ccccc23)C(C)CC12CCCCC2 (configuration not stated) | -0.635
Cc1cccc(N/N=C(\C(N)=O)C2=NC(C)(C)Cc3ccccc32)c1 | -0.302
COc1ccc(/C=C2\SC(c3ccc(C)cc3)=NC2=O)cc1OC | -1.87
